From PubChem BioAssay (EPA / NIEHS)
Inconclusive results are not listed. Activity calls are given as the source filed them. Rule for the calls: active = hit-call score of the fitted dose curve at least 0.9, where 1 is the maximum; inconclusive = response in the unintended direction; inactive = score below 0.9.

What was measured:
[1] = target: Cellular tumor antigen p53 (Homo sapiens) (UniProt P04637); test: TOX21_p53_BLA_p2_ratio: Tox21 HCT-116 p53 Agonism Beta-lactamase Assay, Ratio, Phase 2 (AID 2283592)
Cellular tumor antigen p53 (Homo sapiens), sequence (P04637 whole entry, looked up): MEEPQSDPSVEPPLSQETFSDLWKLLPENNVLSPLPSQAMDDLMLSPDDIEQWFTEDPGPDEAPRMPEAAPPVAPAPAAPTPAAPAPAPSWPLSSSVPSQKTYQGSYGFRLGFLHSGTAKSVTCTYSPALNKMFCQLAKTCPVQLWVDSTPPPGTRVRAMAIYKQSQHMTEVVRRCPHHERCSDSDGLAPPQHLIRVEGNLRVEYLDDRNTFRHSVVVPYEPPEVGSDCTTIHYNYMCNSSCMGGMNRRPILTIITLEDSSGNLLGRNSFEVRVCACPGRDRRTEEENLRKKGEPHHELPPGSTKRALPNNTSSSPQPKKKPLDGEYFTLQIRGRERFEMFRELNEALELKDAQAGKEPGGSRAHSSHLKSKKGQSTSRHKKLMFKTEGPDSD
Outline: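 Ratio endpoint: beta-lactamase cleavage of CCF4-AM, blue (460 nm) over green (530 nm). HCT116 reporter line; 16 h treatment, 37C; substrate 2 h RT.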

[2] = TOX21_p53_BLA_p3_viability: Viability Assessment in the Tox21 HCT-116 p53 Agonism Beta-lactamase Assay, Phase 3 (AID 2283593);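 note: cells exposed to compound for 16 h before reading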
Outline: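 HCT-116 cells (4000/well) rested 5 h at 37C, then got DMSO compounds by pin tool (217-fold dilution) for 16 h at 37C, 5% CO2. After the bla read, CellTiter-Glo was added and luminescence read at 30 min, room temperature.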

[3] = target: Cellular tumor antigen p53 (Homo sapiens) (UniProt P04637); test: TOX21_p53_BLA_p3_ratio: Tox21 HCT-116 p53 Agonism Beta-lactamase Assay, Ratio, Phase 3 (AID 2283596)
Outline: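 Cells were seeded at 4000/well, rested 5 h at 37C, then dosed with DMSO compound solutions (217-fold dilution) for 16 h. CCF4-AM substrate was loaded for 2 h at room temperature, and the 460/530 nm emission ratio was fitted for gain of signal versus DMSO.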

[4] = TOX21_p53_BLA_p4_viability: Viability Assessment in the Tox21 HCT-116 p53 Agonism Beta-lactamase Assay, Phase 4 (AID 2283597);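 note: hits lower the luminescence signal meaning cytotoxicity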
Outline: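 Cytotoxicity was inferred from loss of CellTiter-Glo luminescence. HCT116 cells had been dosed with compounds after 5 h plating, incubated 16 h at 37C and 5% CO2, and exposed to the CCF4-AM substrate for 2 h.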

[5] = target: Cellular tumor antigen p53 (Homo sapiens) (UniProt P04637); test: TOX21_p53_BLA_p5_ratio: Tox21 HCT-116 p53 Agonism Beta-lactamase Assay, Ratio, Phase 5 (AID 2283599)
Outline: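 HCT-116 cells carrying a p53-inducible beta-lactamase reporter were seeded at 4000 cells/well and dosed after 5 h with compound in DMSO (217-fold dilution). After 16 h at 37C, CCF4-AM substrate was added for 2 h, and the 460/530 nm emission ratio was scored as gain-of-signal versus DMSO.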

[6] = target: Cellular tumor antigen p53 (Homo sapiens) (UniProt P04637); test: TOX21_p53_BLA_p4_ratio: Tox21 HCT-116 p53 Agonism Beta-lactamase Assay, Ratio, Phase 4 (AID 2283601)
Outline: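 HCT116 cells carrying an inducible beta-lactamase reporter were plated at 4000 cells/well, rested 5 h, then exposed to compounds in DMSO (217-fold dilution) for 16 h at 37C. CCF4-AM substrate was loaded 2 h at room temperature; 460/530 nm emission ratio scored gain-of-signal versus DMSO.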

[7] = TOX21_p53_BLA_p5_viability: Viability Assessment in the Tox21 HCT-116 p53 Agonism Beta-lactamase Assay, Phase 5 (AID 2283600)
Outline: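 Luciferase-coupled ATP quantitation of cells treated for 16 h (37C, 5% CO2) with test chemicals delivered in DMSO via a 217-fold dilution; 4000 cells/well; reagent incubated 30 min at room temperature before luminescence reading.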

[8] = target: Thyroid hormone receptor alpha (Rattus norvegicus) + Thyroid hormone receptor beta (Rattus norvegicus) (UniProt P18113+P63059); test: TOX21_TR_LUC_GH3_Antagonist_Followup: Tox21 GH3 Thyroid Hormone Receptor Antagonism Luciferase Follow-Up Assay (AID 2283942)
Outline: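 In a GH3 luciferase reporter line, test chemicals spanning 92 uM to 5nM final are co-incubated 24 h with 1.0 nM T3. Activity is expressed as relative luminescence units and analysed relative to DMSO.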

THRA (gene 7067) = THRA (gene 7067) (UniProt P10827); test: TOX21_TRA_COA_Antagonist_Followup_ratio: Tox21 Thyroid Hormone Receptor alpha Antagonism through Coactivator Recruitment Follow-Up Assay, Ratio (AID 2283953)
THRA (gene 7067), sequence (P10827 whole entry, looked up, the tested form may be a part): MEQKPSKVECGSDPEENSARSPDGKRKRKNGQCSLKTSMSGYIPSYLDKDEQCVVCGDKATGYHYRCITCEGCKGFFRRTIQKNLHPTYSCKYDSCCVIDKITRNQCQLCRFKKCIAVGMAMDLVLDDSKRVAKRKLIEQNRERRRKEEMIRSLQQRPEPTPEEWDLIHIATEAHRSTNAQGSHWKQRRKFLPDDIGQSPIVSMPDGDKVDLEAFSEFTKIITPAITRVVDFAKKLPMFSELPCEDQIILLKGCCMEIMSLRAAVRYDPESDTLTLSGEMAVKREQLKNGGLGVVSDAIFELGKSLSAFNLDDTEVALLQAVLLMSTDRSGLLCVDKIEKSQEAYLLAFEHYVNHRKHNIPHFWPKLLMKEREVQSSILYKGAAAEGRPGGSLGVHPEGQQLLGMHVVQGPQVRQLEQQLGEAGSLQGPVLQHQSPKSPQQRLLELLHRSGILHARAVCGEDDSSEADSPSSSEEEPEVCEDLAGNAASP
Outline: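 GST-TRα LBD 2.5 nM, BSA 0.10%, + cpd; then FITC-SRC-2 peptide 200 nM + Tb-anti-GST Ab 2 nM. TR-FRET ratio 520/495 nm. Norm: DMSO = 0%, T3 = 100%.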

THRB (gene 7068) [9] = target: THRB (gene 7068) (UniProt P10828); test: TOX21_TRB_BLA_Antagonist_Followup_ratio: Tox21 Thyroid Hormone Receptor beta Antagonism Beta-lactamase (BLA) Follow-Up Assay, Ratio (AID 2283958)
THRB (gene 7068), sequence (P10828 whole entry, looked up, the tested form may be a part): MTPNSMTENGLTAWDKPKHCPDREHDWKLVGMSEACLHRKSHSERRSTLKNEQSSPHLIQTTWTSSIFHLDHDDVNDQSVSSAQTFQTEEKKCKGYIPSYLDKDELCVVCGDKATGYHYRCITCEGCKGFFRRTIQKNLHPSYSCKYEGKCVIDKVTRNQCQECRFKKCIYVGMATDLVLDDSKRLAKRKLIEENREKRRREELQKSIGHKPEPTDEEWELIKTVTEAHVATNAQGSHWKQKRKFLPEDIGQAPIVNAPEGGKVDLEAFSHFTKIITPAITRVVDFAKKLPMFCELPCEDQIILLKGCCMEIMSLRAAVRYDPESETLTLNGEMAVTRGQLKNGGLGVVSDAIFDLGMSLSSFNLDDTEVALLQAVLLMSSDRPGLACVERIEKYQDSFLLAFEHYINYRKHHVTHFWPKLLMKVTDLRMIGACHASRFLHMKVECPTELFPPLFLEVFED
Outline: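 Cells were plated and allowed to attach for 5 h, then dosed with compounds in DMSO at 11 concentrations for 18 h at 37C. Beta-lactamase reporter activity was measured via CCF4-AM FRET as the 460:530 nm ratio.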

THRB (gene 7068) [10] = target: THRB (gene 7068) (UniProt P10828); test: TOX21_TRB_COA_Antagonist_Followup_ratio: Tox21 Thyroid Hormone Receptor beta Antagonism through Coactivator Recruitment Follow-Up Assay, Ratio (AID 2283967)
Outline: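 Coactivator (SRC-2) recruitment to purified GST-TRβ ligand-binding domain is monitored by terbium-to-fluorescein energy transfer, emission ratio 520:495 nm. DMSO wells define 0% and T3 wells 100% activity.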

[11] = TOX21_TR_RXR_BLA_Antagonist_Followup_viability: Viability Assessment in the Tox21 Thyroid Hormone Receptor beta Retinoid X Receptor alpha (RXRa) Antagonism Beta-lactamase (BLA) Follow-Up Assay (AID 2283979)
Outline: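 RXRa-UAS-bla HEK293T cells seeded 2,500/well in phenol red-free DMEM with 2% charcoal-stripped FBS, attached 5 h, then exposed to compounds at 11 concentrations in triplicate for 16 h at 37C/5% CO2. Viability read by CellTiter-Glo ATP luminescence; bidirectional fit versus DMSO.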

Structure (SMILES) | AC50 [1] | outcome [2] | outcome [3] | outcome [4] | outcome [5] | outcome [6] | outcome [1] | outcome [7] | outcome [8] | outcome (THRA (gene 7067)) | outcome (THRB (gene 7068) [9]) | outcome (THRB (gene 7068) [10]) | outcome [11]
CCCCCCCCCCCCCCCCCCn1cc[n+](C)c1 | 8.42 µM (active) | inactive | inactive | inactive | inactive | inactive |  |  |  |  |  |  | 
CC(N)Cc1ccc2c(c1)OCO2 (stereo unspecified) |  | inactive | inactive |  | inactive | inactive | inactive | inactive |  |  |  |  | 
CCOC(=O)C(Cl)C(C)=O (stereo unspecified) |  | inactive | inactive |  | inactive | inactive | inactive | inactive |  |  |  |  | 
CC(=O)[C@H]1CC[C@H]2[C@@H]3CC[C@@H]4C[C@H](O)CC[C@]4(C)[C@H]3CC[C@]12C |  | inactive | inactive | inactive | inactive | inactive | inactive | inactive | inactive | inactive | inactive | inactive | inactive
CN=CNc1ccc(C)cc1C |  | inactive | inactive |  | inactive | inactive | inactive | inactive |  |  |  |  | 
